# Assay results from PubChem BioAssay AID434970 (Sanford-Burnham Center for Chemical Genomics, 2010).
# The whole screen tested about 11,000 compounds, of which about 310 (2.8%) were called active. Cut-off read from the data, not from the text of the source: active = activity change below about -85%; inactive = the rest. For the sample, actives were picked, then their nearest neighbours and some compounds at random.
# System: intestinal alkaline phosphatase [Mus musculus]
# Experiment: mouse intestinal phosphatase enzyme activation – biochemical, luminescence, single concentration, confirmation (AID 434970)
# Details: purified mouse IAP, CDP-Star luminescence, 30 min, at 10 µM; activation factor: measured here: IAP activation factor, stronger effect = higher value; activity change, negative = activation: stronger effect = lower value
SMILES,activation factor,"activity change, negative = activation"
COc1ccc(NC(=O)Nc2ccc3c(c2)C(=O)N([C@H](C)CO)C[C@H](C)[C@@H](CN(C)C(=O)Nc2ccc(C(F)(F)F)cc2)O3)cc1,1.69,-68.8% (inactive)
CCOC(=O)CC1(c2ccccc2)CCOC(C)(C)C1 (configuration not stated),0.94,6.05% (inactive)
COc1ccc(C2C(C(=O)N3CCN(c4ccccc4F)CC3)c3ccccc3C(=O)N2C)cc1 (configuration not stated),1.09,-9.15% (inactive)
COc1cc2oc(=O)cc(-c3ccc(-c4ccc(C)cc4)cc3)c2c(OC)c1OC,0.934,6.55% (inactive)
CN(C)CCCNC(=O)C[C@H]1C[C@H](C(=O)N2CCCCC2)[C@@]2(CCc3ccccc3)c3[nH]c4cc(CCC(=O)N(C)C)ccc4c3CCN2C1=O,1.1,-10.1% (inactive)
Cc1ccc2c(c1)c(C)c(C)n2CC(O)CN1CCOCC1 (configuration not stated),0.95,5% (inactive)
CSc1ccccc1NC(=O)Nc1cccc(Cl)c1,1.48,-48.5% (inactive)
Cc1ccc(CNC(=O)C2(NC(=O)Nc3ccc(C)cc3)CCCCC2)cc1,2.98,-198% (active)
Cc1cccc(OCCCSc2nc3ccccc3[nH]2)c1,1.13,-12.6% (inactive)
S=C(NCc1ccc(Cl)cc1Cl)NC1CCCCC1,1.93,-93% (active)
COc1cc(NC(=O)NC2Cc3ccccc3C2)cc(OC)c1,2.69,-169% (active)
CCOC(=O)C1=C(C)N(C[C@@H]2CC[C@@H](Cc3ccc(-c4ccccc4)cc3)O2)C(=O)NC1c1ccc(-c2ccccc2)cc1 (some centres not stated),1.12,-12.1% (inactive)
CCOC(=O)c1c(N)sc(C(O)(C(F)(F)F)C(F)(F)F)c1-c1ccccc1,1.07,-6.55% (inactive)
COc1ccc(OC)c(S(=O)(=O)n2ccnc2C)c1,0.998,0.15% (inactive)
CCOC(=O)C1=CN(Cc2cccc(F)c2)S(=O)(=O)N(CC)C1c1ccc(F)c(Cl)c1 (configuration not stated),1.1,-9.9% (inactive)
CCOC(=O)c1ccc(NC(=O)Nc2ccc3c(c2)OCCO3)cc1,2.06,-106% (active)
CCCCCCN(C(=O)CCCN1C(=O)NC(c2ccc(-c3ccccc3)cc2)C(C(=O)OCc2ccccc2)=C1C)C(C)C(=O)NCCCC (configuration not stated),1.42,-41.5% (inactive)
CC(CNC(=S)Nc1cc(F)cc(F)c1)CSc1ccc(Cl)cc1 (configuration not stated),1.3,-29.9% (inactive)

SMILES,activation factor,"activity change, negative = activation"
NC(=O)NC[C@@H]1CC[C@@H](Cc2ccc(-c3ccccc3)cc2)O1,1.01,-0.6% (inactive)
S=C(NCc1cccc(Cl)c1)NC1CCCCC1,1.14,-14.3% (inactive)
CC[C@]12c3[nH]c4cc(CCC(=O)N(C)C)ccc4c3CCN1C(=O)[C@@H](CC(=O)NCCCN(C)C)C[C@@H]2C(=O)N1CCN(C(=O)C2CC2)CC1,1.05,-4.6% (inactive)
O=C1OCCN1C(=O)[C@H]1[C@H](c2ccc([N+](=O)[O-])cc2)C(c2ccccc2)=NN1c1ccc(Br)cc1,0.908,9.2% (inactive)
Cc1cccc(NC(=S)NC2CC3CCCC(C2)N3Cc2cccs2)c1C (configuration not stated),1.15,-14.8% (inactive)
Cc1cc(C)cc(NC(=O)C2CCN(S(=O)(=O)c3ccc4c(c3)NC(=O)C(C)S4)CC2)c1 (configuration not stated),1.96,-96% (active)
COc1ccccc1[C@H]1C(c2cccc(Cl)c2)=NN(c2ccccc2)[C@@H]1CO,1.54,-54.1% (inactive)
COc1ccc(S(=O)(=O)c2ccc(O)cc2)cc1,0.992,0.8% (inactive)
COc1ccc(CN2CCC(n3nccc3NC(=O)CCc3ccccc3)CC2)c(C)c1C,1.6,-60% (inactive)
C[C@H](CO)N1C[C@H](C)[C@@H](CN(C)C(=O)Nc2ccccc2)Oc2ccc(NC(=O)NC3CCCCC3)cc2C1=O,1.47,-46.7% (inactive)
O/N=C1/CC/C(=N\O)c2nn(-c3ccccc3)nc21,0.893,10.7% (inactive)
O=C(Nc1cccc(F)c1)Nc1cccc(Cl)c1,2.11,-111% (active)
FC(F)Oc1ccc(NC(=S)NC2CCCCCCC2)cc1,1.38,-38% (inactive)
COc1ccc(-n2ncc3c(=O)n(CC(=O)N4c5ccccc5CC4C)cnc32)cc1 (configuration not stated),1,-0.2% (inactive)
CSc1cccc(NC(=O)Nc2ccccc2)c1,2.1,-110% (active)
COc1ccc(NC(=O)N(C)C[C@H]2Oc3ccc(NC(=O)NC4CCCCC4)cc3C(=O)N([C@H](C)CO)C[C@@H]2C)cc1,1.61,-60.9% (inactive)
CC(=O)NC1=NN(C(C)=O)C(c2cccs2)S1 (configuration not stated),1.08,-8% (inactive)
Cc1occc1-c1nnc(SCC(=O)Nc2ccc3c(c2)OCO3)n1CC1CCCO1 (configuration not stated),0.919,8.1% (inactive)
